The entries come from a sample that favours hits as a whole.
Methyltransferases: Primary Screen for Target Class Profiling of Small Molecule Inhibitors of Methyltransferases; 25,000 compounds, 3.9% hits; calls only at 40 µM; purified enzyme, MTase-Glo SAH luminescence; active compounds read low; call rule not given here
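Each enzyme was assayed with SAM and its substrate. SAH formation detected by MTase-Glo luminescence; single-point 40 uM screen[…].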
MTase-Glo ctr: detection enzyme interference, methyltransferase counter-screen; 180 compounds, 6% hits; shares compounds with Methyltransferases; Potency, µM (highest dose often 57.3 µM), inactives show top-dose activity change, negative = inhibition, usual class: inhibitors; MTase-Glo coupled enzymes, SAH conversion luminescence, no MTase; AID 1745851; active = well fitted inhibition curve with a large enough effect; also: potency is read from the fitted curve at half-maximal effect
Starred values were filed as active, the others as inactive; i = inactive; + = active, no number; [ ] = another dose, or the depositor's remark. % is scaled to controls: 0 for no effect and ±100 for the full control effect.

SMILES	Methyltransferases	others
O=C(CNC(=O)c1cccc(C(F)(F)F)c1)N[C@@H]1CCN(Cc2ccc(Cl)cc2)C1	i
O=C(O[C@H]1[C@H](Oc2ccc(O)cc2CO)O[C@H](CO)[C@@H](O)[C@@H]1O)c1ccccc1	i
O=C1CC[C@H](C(=O)N2CCCCC2)N1	i
O=S(=O)(c1ccccc1)c1nnn2c1nc(NC1CCN(Cc3ccccc3)CC1)c1cc(Cl)ccc12	i
CCOC(=O)C1CCCN(c2nc3c(S(=O)(=O)c4ccc(C(C)C)cc4)nnn3c3ccccc23)C1 (stereo not drawn)	i
Cc1ccc(CN2C(=O)NC3(CCN(C(=O)Cc4cccc(F)c4)CC3)C2=O)cc1	i
CC(=O)Nc1cc(-c2cc(C(=O)NCc3cccnc3)c3c(c2)N(C)CCO3)ccn1	+	MTase-Glo ctr=1%[85.7 µM]
CN1CCN(c2nc3cc(C(F)(F)F)ccc3n3cccc23)CC1	i
COc1ccc(OC)c2c1cc1n2CC(C)(C(=O)NC2CCCCC2)N(Cc2cccnc2)C1=O (stereo not drawn)	+
COc1ccc2[nH]c(C(=O)N3CCCCCNC(=O)[C@@H]4CCC[C@@H]43)cc2c1	i
NC(=O)CN1CCC(c2nc(-c3cn4ccccc4n3)no2)CC1	i
O=[S+]1([O-])NC2(CCCN(Cc3c(F)cccc3Cl)C2)COc2ccccc21 (stereo not drawn)	+	MTase-Glo ctr=-7%
CCc1nc2cc(N3CCC(C(=O)NCc4cccnc4)CC3)cnc2nc1CC	i
O=C(Cn1c(=O)oc2cc(S(=O)(=O)N3CCCC3)ccc21)NCc1ccc(Cl)cc1	i
Cc1ccc(C2(O)CCN(C(=O)c3cnn4cc(CCO)cnc34)CC2)nc1	i
CN1CCC(N2CC[C@H](c3nc4ccccc4[nH]3)C2)CC1	+	MTase-Glo ctr=-2%[114 µM]
O=C(Nc1ccccc1)c1cnc2c(c1)N(C(=O)Cc1ccc(O)cc1)CCC2	+	MTase-Glo ctr=-6%[85.7 µM]
Cc1nnc([C@@H]2CC(F)(F)CN2C(=O)c2conc2C)o1	i
CC(C)(C)NC(=O)Nc1cccc(Nc2ncc(F)c(NC(C)(C)CO)n2)c1	i
CCNc1ncc(CN2CCN(c3ccncc3)CC2)cn1	+	MTase-Glo ctr=-2%
Cn1cc2c3c(cccc31)CN(C(=O)c1ccccc1F)CC2	+	MTase-Glo ctr=-3%
COc1ccccc1CN1C(=O)c2ccc(-c3ccco3)n2CC1(C)C(=O)NC1CCCCC1C (stereo not drawn)	i
O=C(Nc1ccc(N2CCC(C(=O)N3CCOCC3)CC2)cc1)c1cnc(Oc2ccccc2)nc1	i
O=C(Nc1ccc2c(N3CCCCC3)ncnc2c1)c1ccccc1C(F)(F)F	+	MTase-Glo ctr=1.7µM*
CNc1cccc(CCOc2ccc3c(c2)CN(CC(F)(F)F)C(=O)[C@H](CC(=O)O)C3)n1	i
SMILES	Methyltransferases	others
COCCc1noc(-c2ccc(Cn3nc(C)cc3C)cc2)n1	i
CN1C(=O)C(c2ccccc2)CC12CCN(c1ccnc(N)n1)CC2 (stereo not drawn)	+	MTase-Glo ctr=5%
CCc1ccc(N2C(=O)c3cc4sccc4n3CC2(C)C(=O)NC2CCCCCCC2)cc1 (stereo not drawn)	i
COc1ccc(-c2cc3n(n2)CC(C)(C(=O)NCc2ccccc2)N(c2ccc(C)cc2)C3=O)cc1 (stereo not drawn)	i
CC1=C2C[C@H]3O[C@@]3(C)CCC3O[C@@]3(C)C[C@@]2(O)OC1=O (stereo partly drawn)	i
Cc1ccc(CN2CC(=O)N(Cc3cccc(F)c3)c3ccccc3S2(=O)=O)cc1	i
Cn1c(=O)c2ccc(C(=O)NC3CCCCC3)cc2n2c(=O)n(CC(=O)Nc3ccc(F)cc3)nc12	i
COc1ccc(/C=C/c2nc(NCCCN(C)C)c3ccccc3n2)cc1	+
Cn1c(=O)n(C)c2cc(S(=O)(=O)NC3CC3)ccc21	i
CN(Cc1nc2ccc(F)cc2[nH]1)C(=O)c1cn(CCN)nn1	i
CC[C@@]1(O)CCN(C(=O)c2ccc(CSc3ccccc3)o2)C[C@H]1O	i
CCC(C)C(=O)O[C@H]1CCC=C2C=C[C@H](C)[C@H](CC[C@@H](O)C[C@@H](O)CC(=O)O)[C@H]21 (stereo partly drawn)	i
CCOC(=O)c1cc2n(n1)CC(C)(C(=O)NCCC(C)C)N(Cc1ccc(OC(C)C)cc1)C2=O (stereo not drawn)	i
COc1cc(O)cc(/C=C/c2ccc(O[C@@H]3O[C@H](CO)[C@@H](O)[C@H](O)[C@H]3O)cc2)c1	i
CC(C)Cn1c(=O)c2ccc(C(=O)NC(C)C)cc2n2c(=O)n(CC(=O)c3cccc(Cl)c3)nc12	i
CC(C)c1ccc2c(c1)[C@H](O)CC1[C@@](C)(C(=O)O)CCC[C@]21C (stereo partly drawn)	i
CC[C@H]1OC(=O)[C@H](C)[C@@H](O[C@H]2C[C@@](C)(OC)[C@@H](O)[C@H](C)O2)[C@H](C)[C@@H](O[C@@H]2O[C@H](C)C[C@H](NC)[C@H]2O)[C@](C)(O)C[C@@H](C)CN(C)[C@H](C)[C@@H](O)[C@]1(C)O	i
Cc1cccc(N2CCN(CCNC(=O)CCc3nnc4n(C)c(=O)c5ccccc5n34)CC2)c1C	i
COc1cccc(CCC(=O)N2CCC3(CC2)N=C(c2ccccc2)NO3)c1	i
c1ccc(-c2cc3c(cn2)NCCN(Cc2ccccn2)C3)cc1	+	MTase-Glo ctr=-5%[85.7 µM]
CCOCC(=O)N1CCC(N2C(=O)C3(CCCCC3)C2c2ccccc2)CC1 (stereo not drawn)	i
O=C(C1CC(=O)N(C2CC2)C1)N1CCC(Oc2cccnc2)CC1 (stereo not drawn)	i
O=C(CC1CCCC1)N1CCC(c2noc(-c3cnccn3)n2)C1 (stereo not drawn)	i
CC(C)c1ccc(NS(=O)(=O)c2ccc3[nH]c(=O)[nH]c3c2)cc1	i
COc1ccc(OC)c2c1cc1n2CC(C)(C(=O)NC2CCC(C)CC2)N(Cc2cccnc2)C1=O (stereo not drawn)	i
SMILES	Methyltransferases	others
COc1cccc2c1OCCCN(c1cc(C3CC(O)C3)nc(N)n1)C2 (stereo not drawn)	+	MTase-Glo ctr=-2%
CC(C)(C)c1cc2n(n1)CC(C)(C(=O)NC1CCCCCC1)N(Cc1ccc3c(c1)OCO3)C2=O (stereo not drawn)	i
Clc1cccc(-c2nnn3c2nc(NCc2ccc4c(c2)OCO4)c2ccccc23)c1	i
CCCCCCCC/C=C\CCCCCCCC(=O)NCCc1ccc(O)c(O)c1	i
Cc1ccc2nc(CO[C@H]3CN(C4CCN(C)CC4)C[C@H]3F)[nH]c2c1	i
CCOc1ccccc1CN1C(=O)c2cc3occc3n2CC1(C)C(=O)NC1CCC(C)CC1 (stereo not drawn)	i
COc1cncc(Nc2cnc3ccc(-c4ccccc4OC)nn23)c1	i
CCOC(=O)c1cc2n(n1)CC(C)(C(=O)NC1CCC(C)CC1)N(Cc1ccc(Cl)cc1)C2=O (stereo not drawn)	i
CC(CN(C)C)CN1c2ccccc2CCc2ccccc21 (stereo not drawn)	i
NC(=O)c1ccccc1	i
Cc1cc(F)ccc1NS(=O)(=O)c1ccc2c(c1)n(C)c(=O)n2C	i
COc1ccc2c(c1)c(CN1C[C@@H](CO)[C@H](c3nc(C)no3)C1)cn2C	i
